PubChem BioAssay
Activity calls are given as the source filed them.

Experiment: E. coli DRC41 culture turbidity changes, primary screen, E. coli filamentation inducer project, strain DRC41, OD650, 48 h (AID 1152);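 further: E. coli MC1000 strain DRC41 lacking acrAB efflux pump and sulA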
Details: E. coli DRC41 (acrAB sulA), higher = more signal, called active from +8 up or from −8 down

| Structure (SMILES) | z-score |
| --- | --- |
| O=C1NC(=O)C2C1C=CC(C(O)c1cccc(O)c1)N2Nc1ccc(Cl)cc1Cl (stereo unspecified) | -4.5 (inactive) |
| CC(C)C[C@@H]1NC(=O)C([C@@H](C)OCc2ccccc2)NC(=O)[C@@]23C(=O)N[C@@H](Cc4ccccc4)C2[C@H](C)[C@@]2(C)O[C@H]2C3/C=C/CC/C=C/CNC1=O (stereo partly specified) | 0.757 (inactive) |
| COc1ccc([Si](C)(C)[C@H]2[C@H](CCO)O[C@@]3(C(=O)N(Cc4ccc(N5CCOC5=O)cc4)c4ccccc43)[C@@H]2C)cc1 | 0.257 (inactive) |
| COc1ccc(CCNC(=O)[C@@]2(Sc3ccc(C)cc3)CC(=O)N(Cc3cc(C(F)(F)F)cc(C(F)(F)F)c3)[C@@H]2c2ccc(CO)cc2)cc1 | -0.601 (inactive) |
| CCCCC(O)C1C=CC2C(=O)NC(=O)C2N1Nc1ccc(Cl)cc1Cl (stereo unspecified) | -1.73 (inactive) |
| CO[C@H]1O[C@H](CO)[C@@H](OC(=O)Nc2ccc3c(c2)OCO3)[C@@H]2OC(=O)[C@@H](Cc3ccccc3)C/C=C/C[C@H](Cc3ccccc3)C(=O)O[C@@H]12 | 0.239 (inactive) |
| CN(C)C(=O)[C@]1(Cc2ccccc2CN=[N+]=[N-])N=C(c2ccc(OCCCO)cc2)O[C@@H]1c1ccccc1N=[N+]=[N-] | -0.174 (inactive) |
| O=C1OCCC=C[C@H]2OC34C=CCN(CCN5CCOCC5)C(=O)[C@H]3N(CCCO)C(=O)[C@@H]4C12 (stereo partly specified) | 0.274 (inactive) |
| C=CCNC(=O)[C@@H]1[C@H]2C(=O)O[C@H](c3ccccc3)[C@H](c3ccccc3)N2[C@H](c2ccccc2OCCO)[C@@]12C(=O)N(C(=O)OCCOC)c1ccc(C#CCCO)cc12 | -0.288 (inactive) |
| C=CCC(OC(C)=O)[C@@H]1[C@@H](N(Cc2cccc3ccccc23)C(=O)c2cccc3ccccc23)c2cc(OCCCO)ccc2N1C(=O)Cc1ccc2ccccc2c1 (stereo partly specified) | -0.341 (inactive) |
| C=C(COC)/C(=C/C[C@@H](OC(C)=O)c1ccccc1OCCO)c1cc(C(=O)OC)ccc1OC | 0.0999 (inactive) |
| COCC(=C=CC[C@@H](O)c1cccc(OCCO)c1)C[C@@H](O)COCc1ccccc1 | 1.63 (inactive) |
| CCCCC=C[C@@H](NC(=O)c1ccc(C(F)(F)F)cc1)c1ccccc1 | -1.96 (inactive) |
| COC(=O)[C@]1(CO)N=C(c2ccc(OCCCO)cc2)O[C@@H]1c1ccccc1CN=[N+]=[N-] | 0.699 (inactive) |
| COC(=O)[C@@]1(Cc2ccc(OC)cc2)[C@H]2c3cc(C(=O)N4CCCC4)n(CCc4ccc(OC)c(Br)c4)c3C[C@H]2CN1C(=O)c1ccccc1 | -0.536 (inactive) |
| COCCOC(=O)N1C(=O)[C@@]2(c3cc(C#CCC(C(=O)OC)C(=O)OC)ccc31)[C@H](C(=O)N1CCc3cc(OC)c(OC)cc3C1)[C@H]1C(=O)O[C@H](c3ccccc3)[C@H](c3ccccc3)N1[C@@H]2c1ccc(O)cc1 | -0.0961 (inactive) |
| CCC(CC)C(O)C1C=CC2C(=O)N(C)C(=O)C2N1N1CCCCC1 (stereo unspecified) | -1.65 (inactive) |
| COc1cc2c(cc1O)C(c1ccc(CN3CCCC3)cc1)N(Cc1ccc([N+](=O)[O-])o1)CC2 (stereo unspecified) | -0.715 (inactive) |
| COc1cc(OC)c(C(O)C2C=CC3C(=O)N(c4ccccc4)C(=O)C3N2Nc2ccccc2F)cc1Br (stereo unspecified) | -1.76 (inactive) |
| NC(=O)N1C(=O)C2C(C1=O)C1C=C(CCCO)C2C(c2ccc(CN3CCCC3)cc2)N1Cc1cccc(OC(F)(F)F)c1 (stereo unspecified) | -0.267 (inactive) |
| CC(C)C[C@H]1NC(=O)[C@@]23C(=O)N[C@@H](Cc4ccccc4)C2[C@H](C)[C@@]2(C)O[C@H]2C3/C=C/C/C=C\CNC(=O)[C@@H]2CCCN2C1=O (stereo partly specified) | -1.09 (inactive) |
| COC(=O)[C@@]1(Cc2ccc(F)cc2)[C@H]2c3cc(C(=O)N(C)C)n(CCn4cc([N+](=O)[O-])nc4C)c3C[C@H]2CN1C(=O)c1ccccc1 | -2.34 (inactive) |
| C=CC[C@]1(C(=O)NCCCOC)N=C(c2ccc(OCCCO)cc2)O[C@H]1c1ccccc1 | 0.898 (inactive) |
| COCCOC(=O)N1C(=O)[C@@]2(c3cc(C#CC4=CCCCC4)ccc31)[C@H](c1ccccc1OCCO)N1[C@H](c3ccccc3)[C@H](c3ccccc3)OC(=O)[C@H]1[C@@H]2C(N)=O | 1.97 (inactive) |
| CC(C)C[C@@H]1NC(=O)[C@@]23C(=O)N[C@@H](Cc4ccccc4)C2[C@H](C)[C@@]2(C)O[C@H]2C3/C=C/C/C=C\CNC(=O)[C@@H](CC(C)C)NC1=O (stereo partly specified) | -0.664 (inactive) |

Experiment: small-molecule binders of probe aLefty1, primary screen, biochemical, small-molecule microarray, 635/667 nm fluorescence (AID 1153);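 further: score merges spot fluorescence with signal-to-noise ratio from the scanned slide images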
Details: higher = more signal

| Structure (SMILES) | composite z-score |
| --- | --- |
| CN1C(=O)[C@]2(CCC(=O)OC(C)(C)C)N=C(c3ccc(OCCCO)cc3)O[C@@H]2c2ccccc21 | 0.448 |
| CC(c1ccccc1)C(O)C1C=CC2C(=O)N(c3ccccc3)C(=O)C2N1Nc1ccc(C#N)cc1 (stereo unspecified) | 0.379 |
| COCCOC(=O)N1C(=O)[C@@]2(c3cc(C#CCCO)ccc31)[C@H](C(=O)N1CCN(c3ncccn3)CC1)[C@H]1C(=O)O[C@H](c3ccccc3)[C@H](c3ccccc3)N1[C@@H]2c1ccc(O)cc1 | -0.36 |
| C#CCN(C/C=C/c1ccccc1)[C@H](CO[Si](C)(C)C(C)(C)C)c1ccccc1 | -0.346 |
| NCCCC[C@@H]1NC(=O)[C@H]2C[C@@H](C(=O)O)[C@@H](c3cccc(OCCO)c3)N2C1=O | 0.951 |
| [N-]=[N+]=NCc1ccccc1C[C@]1(C(=O)N2CCCCC2)N=C(c2ccc(OCCCO)cc2)O[C@H]1c1ccccc1 | 0.118 |
| CCCCC(=C=CC[C@H](O)c1ccc(OCCO)cc1)C[C@H](O)c1ccccn1 | -0.0536 |
| CN(C)C(=O)[C@@]1(CCS(=O)(=O)c2ccccc2)N=C(c2ccc(OCCCO)cc2)O[C@H]1c1ccccc1N=[N+]=[N-] | -0.148 |
| [N-]=[N+]=NCc1ccccc1[C@@H]1OC(c2ccc(OCCCO)cc2)=N[C@]1(Cc1ccccc1)C(=O)NCc1ccccc1 | 0.219 |
| O=C(NCCO)C1=C[C@H](Oc2ccccc2I)[C@@H](O)[C@H](NCc2ccc(F)cc2)C1 | -0.338 |
| COc1ccc([Si](C)(C)[C@@H]2[C@@H](CC(=O)N(CCO)Cc3ccccc3)O[C@]3(C(=O)N(Cc4ccc(N5CCC5=O)cc4)c4ccccc43)[C@H]2C)cc1 | -0.399 |
| O=C1NC(=O)C2C1C=CC(C(O)c1cccc(O)c1)N2Nc1ccc(Cl)cc1Cl (stereo unspecified) | 0.139 |
| CC(C)C[C@@H]1NC(=O)C([C@@H](C)OCc2ccccc2)NC(=O)[C@@]23C(=O)N[C@@H](Cc4ccccc4)C2[C@H](C)[C@@]2(C)O[C@H]2C3/C=C/CC/C=C/CNC1=O (stereo partly specified) | -0.164 |
| COc1ccc([Si](C)(C)[C@H]2[C@H](CCO)O[C@@]3(C(=O)N(Cc4ccc(N5CCOC5=O)cc4)c4ccccc43)[C@@H]2C)cc1 | 0.203 |
| COc1ccc(CCNC(=O)[C@@]2(Sc3ccc(C)cc3)CC(=O)N(Cc3cc(C(F)(F)F)cc(C(F)(F)F)c3)[C@@H]2c2ccc(CO)cc2)cc1 | 0.469 |
| CCCCC(O)C1C=CC2C(=O)NC(=O)C2N1Nc1ccc(Cl)cc1Cl (stereo unspecified) | 0.396 |
| CO[C@H]1O[C@H](CO)[C@@H](OC(=O)Nc2ccc3c(c2)OCO3)[C@@H]2OC(=O)[C@@H](Cc3ccccc3)C/C=C/C[C@H](Cc3ccccc3)C(=O)O[C@@H]12 | 0.12 |
| CN(C)C(=O)[C@]1(Cc2ccccc2CN=[N+]=[N-])N=C(c2ccc(OCCCO)cc2)O[C@@H]1c1ccccc1N=[N+]=[N-] | 0.413 |

| Structure (SMILES) | composite z-score |
| --- | --- |
| O=C1OCCC=C[C@H]2OC34C=CCN(CCN5CCOCC5)C(=O)[C@H]3N(CCCO)C(=O)[C@@H]4C12 (stereo partly specified) | -0.0464 |
| C=CCNC(=O)[C@@H]1[C@H]2C(=O)O[C@H](c3ccccc3)[C@H](c3ccccc3)N2[C@H](c2ccccc2OCCO)[C@@]12C(=O)N(C(=O)OCCOC)c1ccc(C#CCCO)cc12 | 0.209 |
| C=CCC(OC(C)=O)[C@@H]1[C@@H](N(Cc2cccc3ccccc23)C(=O)c2cccc3ccccc23)c2cc(OCCCO)ccc2N1C(=O)Cc1ccc2ccccc2c1 (stereo partly specified) | 0.211 |
| C=C(COC)/C(=C/C[C@@H](OC(C)=O)c1ccccc1OCCO)c1cc(C(=O)OC)ccc1OC | 0.0945 |
| COCC(=C=CC[C@@H](O)c1cccc(OCCO)c1)C[C@@H](O)COCc1ccccc1 | 1.24 |
| CCCCC=C[C@@H](NC(=O)c1ccc(C(F)(F)F)cc1)c1ccccc1 | -0.112 |
| COC(=O)[C@]1(CO)N=C(c2ccc(OCCCO)cc2)O[C@@H]1c1ccccc1CN=[N+]=[N-] | -0.0626 |
| COC(=O)[C@@]1(Cc2ccc(OC)cc2)[C@H]2c3cc(C(=O)N4CCCC4)n(CCc4ccc(OC)c(Br)c4)c3C[C@H]2CN1C(=O)c1ccccc1 | 0.291 |
| COCCOC(=O)N1C(=O)[C@@]2(c3cc(C#CCC(C(=O)OC)C(=O)OC)ccc31)[C@H](C(=O)N1CCc3cc(OC)c(OC)cc3C1)[C@H]1C(=O)O[C@H](c3ccccc3)[C@H](c3ccccc3)N1[C@@H]2c1ccc(O)cc1 | 0.191 |
| CCC(CC)C(O)C1C=CC2C(=O)N(C)C(=O)C2N1N1CCCCC1 (stereo unspecified) | 0.361 |
| COc1cc2c(cc1O)C(c1ccc(CN3CCCC3)cc1)N(Cc1ccc([N+](=O)[O-])o1)CC2 (stereo unspecified) | -0.257 |
| COc1cc(OC)c(C(O)C2C=CC3C(=O)N(c4ccccc4)C(=O)C3N2Nc2ccccc2F)cc1Br (stereo unspecified) | 0.692 |
| NC(=O)N1C(=O)C2C(C1=O)C1C=C(CCCO)C2C(c2ccc(CN3CCCC3)cc2)N1Cc1cccc(OC(F)(F)F)c1 (stereo unspecified) | -0.101 |
| CC(C)C[C@H]1NC(=O)[C@@]23C(=O)N[C@@H](Cc4ccccc4)C2[C@H](C)[C@@]2(C)O[C@H]2C3/C=C/C/C=C\CNC(=O)[C@@H]2CCCN2C1=O (stereo partly specified) | -0.0544 |
| COC(=O)[C@@]1(Cc2ccc(F)cc2)[C@H]2c3cc(C(=O)N(C)C)n(CCn4cc([N+](=O)[O-])nc4C)c3C[C@H]2CN1C(=O)c1ccccc1 | 0.0861 |
| C=CC[C@]1(C(=O)NCCCOC)N=C(c2ccc(OCCCO)cc2)O[C@H]1c1ccccc1 | -0.0172 |
| COCCOC(=O)N1C(=O)[C@@]2(c3cc(C#CC4=CCCCC4)ccc31)[C@H](c1ccccc1OCCO)N1[C@H](c3ccccc3)[C@H](c3ccccc3)OC(=O)[C@H]1[C@@H]2C(N)=O | -0.0611 |
| CC(C)C[C@@H]1NC(=O)[C@@]23C(=O)N[C@@H](Cc4ccccc4)C2[C@H](C)[C@@]2(C)O[C@H]2C3/C=C/C/C=C\CNC(=O)[C@@H](CC(C)C)NC1=O (stereo partly specified) | 0.0774 |
